USP28 inh – blocks human USP28 ubiquitin-rhodamine cleavage; Q96RU2; purified USP28, Ub-rhodamine cleavage fluorescence, 30 min; inhibition, % at 25 µM; hit rate 3% among 47,000; AID 1645857
USP17 block – blocks human USP17 ubiquitin-rhodamine cleavage | A8MUK1 | purified USP17, Ub-rhodamine cleavage fluorescence, 3 h | inhibition, % at 50 µM | hit rate 6.5% among 47,000 | AID 1645855
Target sequence (A8MUK1 whole entry, looked up): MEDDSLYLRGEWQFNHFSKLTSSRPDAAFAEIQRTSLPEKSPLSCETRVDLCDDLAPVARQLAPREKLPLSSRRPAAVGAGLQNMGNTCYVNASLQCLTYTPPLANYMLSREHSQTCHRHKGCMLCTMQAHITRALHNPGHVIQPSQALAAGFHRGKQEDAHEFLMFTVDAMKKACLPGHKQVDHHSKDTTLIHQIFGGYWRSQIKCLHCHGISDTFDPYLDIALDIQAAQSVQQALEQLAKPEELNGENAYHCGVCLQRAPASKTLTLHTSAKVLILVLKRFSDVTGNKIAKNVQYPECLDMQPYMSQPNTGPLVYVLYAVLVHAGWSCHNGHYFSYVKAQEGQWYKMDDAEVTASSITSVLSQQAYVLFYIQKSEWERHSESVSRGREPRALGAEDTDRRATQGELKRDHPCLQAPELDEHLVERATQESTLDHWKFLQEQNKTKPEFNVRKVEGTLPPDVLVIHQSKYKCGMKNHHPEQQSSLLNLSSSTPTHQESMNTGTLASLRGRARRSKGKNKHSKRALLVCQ
USP8 inh – blocks human USP8 ubiquitin-rhodamine cleavage; AID 1645853; inhibition, % at 20 µM; P40818; hit rate 4.2% among 47,000; purified USP8, Ub-rhodamine cleavage fluorescence, 30 min
USP30 inh – inhibitors of human USP30 deubiquitinase; hit rate 5.3% among 47,000; AID 1645860; purified USP30, Ub-rhodamine cleavage fluorescence; inhibition, % at 25 µM
The depositor's hits bear a star; · = not tested or not shown. This is a sample that favours compounds with a hit; in the whole collection about 13% have one here. Rule as the data show it: active = inhibition above about 30%; inactive = the rest.

SMILES	USP28 inh	USP17 block	USP8 inh	USP30 inh
Cc1cccc2sc(NC(=O)Cc3c[nH]c4ccccc34)nc12	19	-6	-3	-22
CCCCc1ccc(-c2cc(C(=O)NCCN3CCOCC3)c3cc(Br)ccc3n2)cc1	0	14	-16	79*
Cc1cccc(NC(=O)c2nc3c(=O)[nH]c4cc(C)ccc4n3n2)c1	-11	35*	-35	-174
COc1cc2nc(SCC(=O)c3ccc(F)cc3)n3nc(C)nc3c2cc1OC	-16	-12	-13	-44
Cc1ccc(-c2nc3nc(C)c(Cc4ccccc4)c(=O)n3[nH]2)cc1	5	28	2	15
COc1ccc2nc(NC(=O)CCn3c(-c4ccccc4)cc(C(C)=O)c3C)sc2c1	1	7	6	7
N#Cc1ccccc1OCC(=O)N1CCC(c2nc3ccccc3o2)CC1	10	32*	7	16
COc1cc(OC)c2c(=O)cc(-c3ccccc3)oc2c1OC	4	1	6	37*
COc1ccc(N2CCCS2(=O)=O)cc1NC(=O)c1cc(C)cc(C)c1	-3	-3	-4	-14
COCCn1c(SCC(=O)Nc2ccccc2C(F)(F)F)nnc1-c1c[nH]c2ccccc12	-10	-12	-13	-9
Cc1noc(-c2ccc(N3CCCC(C(=O)Nc4cccc(F)c4C)C3)nc2)n1 (stereo unspecified)	0	18	1	-12
O=C(O)c1c(CNCc2cccnc2)c2ccccc2n1Cc1ccc(F)cc1Cl	-2	9	-20	-7
O=C(N[C@H]1[C@H](O)[C@H](O)C[C@@H]1c1ccc(N2CCOCC2)nc1)C1CCC1	-9	-18	7	-51
O=C(NCc1nc(-c2ccc3c(c2)ncn3C2CCCC2)no1)c1cccs1	-34	1	-42	-243
N#Cc1ccc(NC(=O)c2ccc(S(=O)(=O)N3CCCCC3)cc2)cc1	26	17	20	54*
COc1ccc(CCNc2ccc3c(cc2=O)[C@@H](NC(C)=O)CCc2cc(OC)c(OC)c(OC)c2-3)cc1	-32	-55	-52	-65
Cc1ccc(CNC(=O)C2CCCN(c3ccc4nncn4n3)C2)cc1 (stereo unspecified)	0	-1	2	-8
CCc1nnc(-c2nnc(NCc3cccnc3)c3ccccc23)o1	9	4	4	27
Cc1ccc(OCc2nc(C#N)c(N3CCCCC3)o2)cc1	37*	26	-1	12
Cc1cc(NC(=O)C2(c3ccc(F)cc3)CCCC2)n(-c2nc3ccccc3[nH]2)n1	0	0	70*	-5
COc1ccc(Nc2cc(C(=O)NCCCN(CC(C)C)CC(C)C)c3ccccc3n2)cc1	9	17	22	21
Cc1ccc(NC(=O)c2noc3c2CCc2sccc2-3)nc1	-5	32*	47*	-37
Cc1cc(Nc2cccc(C(=O)Nc3ccc(F)cc3)c2)n2nc(-c3cccnc3)nc2n1	3	4	8	24
COc1cccc(-n2nnc(-c3nnc(-c4ccccc4C)o3)c2C)c1	2	-2	-17	49*
O=C(c1cc(-c2ccc(F)cc2)n[nH]1)N1CCN(c2ccccn2)CC1	1	1	-19	-7
SMILES	USP28 inh	USP17 block	USP8 inh	USP30 inh
COc1ccc(Cl)cc1NC(=O)c1ccc(S(=O)(=O)N2CCCCC2)cc1	-1	-14	6	-2
Cc1ccccc1OCC(=O)Nc1ccc2c(c1)CN(C(=O)c1ccco1)CC2	37*	22	0	26
Cc1cccc(NC(=O)Nc2ccc(C)n(CC(=O)N3CCCCC3)c2=O)c1	2	0	5	4
Cc1cc(C)n2nc(C(=O)NCc3ccc(Cl)cc3)nc2n1	-7	2	8	18
C[C@@H]1C(=O)O[C@H]2CC34[C@H]5C[C@@H](C(C)(C)C)C36[C@@H](OC(=O)[C@@H]6O)OC4(C(=O)O5)[C@]21O (stereo partly specified)	9	20	0	41*
Cc1cc(C(F)(F)F)nc(-n2cc(-c3ccccc3)nn2)n1	-5	35*	2	13
Cn1c2ccccc2c(=O)c2c(=O)n(-c3cccc(Cl)c3)c(-c3cccs3)nc21	-21	30*	94*	-146
COc1cn(-c2ccc(F)cc2)nc1C(=O)Nc1ccc(F)c(F)c1	4	35*	4	32*
Cc1nc(-c2ccccc2)n(Cc2ccncc2)c(=O)c1CCO	-14	-11	-4	-80
c1ccc(CNc2ccc(-c3nc(-c4ccccc4)no3)nn2)cc1	-10	10	42*	-21
CC(C)NC(=O)Cn1ccn2nc(-c3ccc(Cl)cc3)cc2c1=O	18	82*	18	47*
Cc1sc(NC(=O)Cn2nnc3ccccc32)nc1-c1ccc2c(c1)CCN2C(=O)c1ccccc1F	-4	14	50*	3
Cc1ccc(Cn2nc(C)c3cc(C(=O)NC4=NCCS4)sc32)cc1	-16	-8	-3	-18
N#Cc1cc(C(=O)c2ccc(Cl)cc2)c[nH]1	28	51*	-6	29
COc1cccc(-c2noc(NCCc3ccc(SC)cc3)n2)c1	32*	-5	6	-5
CSc1cccc(NC(=O)CCc2ccc3nc(NC(C)=O)sc3c2)c1	11	16	-142	54*
Cc1cc(C)n(CC(=O)Nc2ccc(F)cc2)c1-c1nc(C(C)C)no1	6	·	15	10
CCc1ccc(OC(C)C(=O)Nc2ccc3nsnc3c2)cc1 (stereo unspecified)	21	25	66*	6
CSc1cccc(NC(=O)COc2cccc3ccccc23)c1	35*	41*	43*	78*
O=C(Nc1cccc2cccnc12)c1nnn(-c2ccccc2)n1	0	44*	-20	18
CC1CCN(C(=O)c2cnc3ccccc3c2S(=O)(=O)c2ccc(Cl)cc2)CC1	20	19	5	38*
COc1ccc(NC(=O)COc2cc(CSc3ccccc3)ncc2OC)cc1	17	61*	21	43*
O=C(Nc1ccccc1)c1nnn(-c2ccccc2)n1	1	-2	-14	8
O=C(COc1ccc(Cl)cc1)Nc1onc2c1CCCC2	-1	50*	2	56*
O=C1CCSc2ccc(Cl)cc2N1Cc1cccc(F)c1	37*	18	8	34*

Assay outcomes as filed in PubChem.
